In PubChem BioAssay (EPA / NIEHS):
Where “and” joins values, the source holds several entries; their conditions need not be identical. Equal entries are not always repeated. Calls of active or inactive are those of the source. Rule for the calls: active = hit-call score of the fitted dose curve at least 0.9, where 1 is the maximum; inactive = score below 0.9.

These compounds were tested on Interleukin-1 alpha (IL1a), IL1A (gene 3552) (assay: BSK_LPS_IL1a: BioMAP Diversity Plus: LPS Assay for Interleukin-1 alpha (IL1a) Biomarker Activity (AID 2283080)). Conditions: primary human HUVEC with PBMC; actives raise or lower the signal.
Protocol: BSK_LPS is a cell-based, multiplexed-readout assay that uses umbilical vein endothelium and peripheral blood mononuclear cells, a human vascular primary cell co-culture, with measurements taken at 24 hours after chemical dosing in a 96-well plate.BSK_LPS_IL1a is an assay component measured in the BSK_LPS assay. It measures IL-a antibody related to regulation of gene expression using ELISA technology.Data from the assay component BSK_LPS_IL1a was analyzed into 1 assay endpoint. This assay endpoint, BSK_LPS_IL1a, was analyzed with bidirectional fitting relative to DMSO as the negative control and baseline of activity. Using a type of binding reporter, gain or loss-of-signal activity can be used to understand changes in the signaling as they relate to the gene IL1A. Furthermore, this assay endpoint can be referred to as a primary readout, because this assay has produced multiple assay endpoints where this one serves a signaling function. To generalize the intended target to other relatable targets, this assay endpoint is annotated to the cytokine intended target family, where the subfamily is interleukins.
The levels of cell surface (or secreted, indicated by the prefix "s") biomarker endpoints were measured by ELISA. Overt cytotoxicity to cells in confluent adherent cultures (all systems other than the BT system) was assessed by measuring total protein levels using sulforhodamine B (SRB) staining in parallel cultures at the time of biomarker measurements, indicated as SRB endpoints. For proliferation assays for adherent cell types, individual cell types are cultured at sub-confluence and relative cell numbers quantified by SRB staining at time points optimized for each system (48 h: 3C and CASM3C systems; 72 h: BT and HDF3CGF systems; 96 h: SAg system). SRB was performed by staining cells with 0.1% SRB after fixation with 10% TCA and reading wells at 560 nm.Viability and proliferation of PBMC (T cells) was quantified by Alamar Blue reduction for the SAg and BT systems. For PBMC viability (referred to as PBMC Cytotoxicity within the assay endpoint names), cells were plated (75,000/well in a 96-well plate) and then chemical samples added for 1 h before addition of activators, SEB and TSST-1 (20 ng/mL final concentration each). Cells were incubated for 90 h. Then, Alamar Blue (20 uL/well) (Invitrogen, Cat DAL1100) was added for 6 h, and the plates were read with a fluorescence microplate reader at 546/580 nm (excitation/emission). For PBMC proliferation, cells were plated and activated as above but incubated for only 16 h prior to addition of Alamar Blue. Plates were read after 6 h.

SMILES	outcome	AC50
C=C(F)C(=O)OC(C(F)(F)F)C(F)(F)F	inactive	
CC/C(=C(\c1ccccc1)c1ccc(OCCN(C)C)cc1)c1ccccc1		6.74 µM (active) and 9.95 µM (active)
CC(C)(CO)CO	inactive	
CC1=CC(C)C(C=O)C(C)C1 (stereo not given) (tested in a mixture with another compound)	inactive	
CCCCOCCOCCO	inactive	
CCCCCCCC1CCCC1=O (stereo not given)	inactive	
CC=CC(=O)C1=C(C)C=CCC1(C)C	inactive	
CC(=O)OCC=C(C)CCC=C(C)CCC=C(C)C	inactive	
O=C(c1ccc(OCCN2CCCCC2)cc1)c1c(-c2ccc(O)cc2)sc2cc(O)ccc12		21 µM (active)
CC(=O)c1ccc(C)cc1	inactive	
NC(=O)c1c(Cl)cccc1Cl	inactive	
C=C(C)C(=O)OCCC(F)(F)C(F)(F)C(F)(F)C(F)(F)C(F)(F)C(F)(F)C(F)(F)C(F)(F)F	inactive	
c1ccc(Sc2ccccc2)cc1		33.8 µM (active)
CCOC(=O)CCCCCCCCC(=O)OCC	inactive	
C=CC(=O)OCC(CO)(COC(=O)C=C)COC(=O)C=C		0.404 µM (active)
CCCO[Si](OCCC)(OCCC)OCCC	inactive	
c1ccc2c(c1)-c1ccc3ccc4cccc5cc-2c1c3c45	inactive	
OCC(F)(OC(F)(F)C(F)(OC(F)(F)C(F)(F)C(F)(F)F)C(F)(F)F)C(F)(F)F (stereo not given)		5.01 µM (active) and 4.53 µM (active)
CC1(C)[C@H](C=C(Cl)Cl)[C@H]1C(=O)OCc1cccc(Oc2ccccc2)c1	inactive	
c1ccc(OCCOc2ccccc2)cc1	inactive	

SMILES	outcome	AC50
CCOC(=O)C=Cc1ccccc1	inactive	
CC(C)(C)c1cccc(O)c1	inactive	
Nc1ccc(N)c([N+](=O)[O-])c1	inactive	
C=C1CC/C=C(\C)CC[C@@H]2[C@@H]1CC2(C)C		31.8 µM (active)
CCCCCCCCCC(=O)OCC	inactive	
COC(=O)c1ccc(C(=O)OC)cc1	inactive	
CC(=O)CCC=C(C)CCC=C(C)C	inactive	
C=C(C)C(N)=O	inactive	
CCCCCCCCCCCCS	inactive	
O=C1OC2(c3ccc(O)cc3Oc3cc(O)ccc32)c2ccccc21	inactive	
CC(C)CCCC(C)(C)O	inactive	
CCC(=O)OCC=Cc1ccccc1	inactive	
CCCCN(CCO)CCO	inactive	
C#C[C@]1(O)CC[C@H]2[C@@H]3CCc4cc(O)ccc4[C@H]3CC[C@@]21C		20 µM (active)
CC(C)Cc1ccc(C(C)C(=O)O)cc1 (stereo not given)	inactive	
O=S1(=O)CC(Cl)(Cl)C(Cl)(Cl)C1		0.518 µM (active)
O=S(=O)(O)C(F)(F)C(F)(F)OC(F)(F)C(F)(F)F	inactive	
CCn1cc(C(=O)O)c(=O)c2ccc(C)nc21	inactive	
CC(=O)OC(C)(C)C1CC=C(C)CC1 (stereo not given)	inactive	
O=C(O)C(F)(F)C(F)(F)C(F)(F)C(F)(F)C(F)(F)C(F)(F)C(F)(F)C(F)F	inactive	
